Source: PubChem (several laboratories)
Myeloid diff 2 – induction of myeloid progenitor differentiation, primary screen, cell-based, flow cytometry, MLPCN library; ER-HoxA9 myeloid progenitors, lysozyme-GFP differentiation; calls only at 10 µM; actives 1% (n = 360,000); AID 624256, 2012;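 active = normalized GFP-positive differentiation at or above the plate's own cutoff, the solvent-only control mean plus 3 SD; inconclusive = no clear call, values can overlap the other calls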;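 also: cells exposed to compound for four days before flow analysis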
ABCB6 inh 2 – ABCB6 transporter inhibitors, primary screen, K562-ABCB6 cells, flow cytometry, MLPCN library | K562-ABCB6 porphyrin accumulation, 1 h; active compounds read low | AID 602162, 2011 | actives 0.19% (n = 360,000) | fluorescence ratio to DMSO, % at 10 µM | ATP-binding cassette sub-family B member 6 (Homo sapiens), Q9NP58;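 active = fluorescence ratio to DMSO below 75%, the collection mean minus 3 SD; inconclusive = too few cells collected in the well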;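 also: signal is porphyrin accumulated inside mitochondria; 100% equals median channel fluorescence of DMSO control wells; lower ratio means ABCB6 inhibition with less porphyrin fluorescence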
TLR4 MyD88 comp – inhibitors of TLR4-MyD88 association in cells, primary screen, cell-based, HeLa CL3-4, BLA complementation, FRET ratio | actives 0.18% (n = 200,000) | HeLa CL3-4 TLR4/MyD88 BLA complementation | inhibition, % at 8.4 µM | Toll-like receptor 4 (Homo sapiens) + Myeloid differentiation primary response protein …; in the data active = inhibition above about 25%;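 also: 0% = vehicle and 100% = reference inhibitor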
Target sequence (O00206 whole entry, looked up): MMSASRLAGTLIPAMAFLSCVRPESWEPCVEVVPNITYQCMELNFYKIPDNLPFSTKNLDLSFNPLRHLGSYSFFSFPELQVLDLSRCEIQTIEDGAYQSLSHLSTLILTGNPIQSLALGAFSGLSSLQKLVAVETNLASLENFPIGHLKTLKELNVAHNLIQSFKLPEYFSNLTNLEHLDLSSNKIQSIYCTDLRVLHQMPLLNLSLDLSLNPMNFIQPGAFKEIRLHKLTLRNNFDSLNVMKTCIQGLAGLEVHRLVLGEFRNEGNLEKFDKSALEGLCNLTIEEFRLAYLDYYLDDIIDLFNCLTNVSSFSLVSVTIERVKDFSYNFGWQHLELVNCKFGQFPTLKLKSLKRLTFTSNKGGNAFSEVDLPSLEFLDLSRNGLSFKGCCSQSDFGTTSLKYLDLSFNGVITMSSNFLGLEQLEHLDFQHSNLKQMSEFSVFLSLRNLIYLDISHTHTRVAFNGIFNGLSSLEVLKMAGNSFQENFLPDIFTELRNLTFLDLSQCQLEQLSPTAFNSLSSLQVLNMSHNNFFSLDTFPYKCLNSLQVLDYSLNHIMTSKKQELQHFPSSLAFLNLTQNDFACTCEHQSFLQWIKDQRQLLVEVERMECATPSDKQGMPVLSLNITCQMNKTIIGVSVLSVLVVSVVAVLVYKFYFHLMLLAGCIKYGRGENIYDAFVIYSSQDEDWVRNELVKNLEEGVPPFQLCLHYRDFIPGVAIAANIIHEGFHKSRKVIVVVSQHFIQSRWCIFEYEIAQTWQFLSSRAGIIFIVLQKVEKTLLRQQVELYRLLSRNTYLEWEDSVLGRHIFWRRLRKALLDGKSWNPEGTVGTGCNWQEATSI
Target sequence (Q99836 whole entry, looked up): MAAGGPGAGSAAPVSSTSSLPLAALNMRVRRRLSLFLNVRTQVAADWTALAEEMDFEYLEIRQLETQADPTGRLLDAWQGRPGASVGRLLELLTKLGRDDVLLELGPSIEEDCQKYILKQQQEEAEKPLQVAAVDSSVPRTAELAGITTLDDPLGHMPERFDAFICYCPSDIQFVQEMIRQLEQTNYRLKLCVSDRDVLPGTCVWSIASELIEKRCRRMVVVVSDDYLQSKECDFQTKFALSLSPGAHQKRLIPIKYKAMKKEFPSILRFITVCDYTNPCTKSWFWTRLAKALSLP
TLR9-MyD88 inh – inhibitors of TLR9-MyD88 association in cells, primary screen, cell-based, CHO, BLA complementation, fluorescence | Toll-like receptor 9 (Homo sapiens) + Myeloid differentiation primary response protein … | CCF4 FRET ratio | inhibition, % at 4.98 µM | actives 0.21% (n = 340,000) | AID 504734, 2011;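 active = inhibition above the mean over all tested compounds plus 3 SD, cut at about 21% in these data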;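 also: 0% = DMSO only wells and 100% = clavulanate BLA inhibitor control wells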
NOD2-RIPK2 inh – NOD2-RIPK2 binding disruptors in cells, primary screen, fluorescence, CHO cells, BLA complementation; inhibition, % at 4.98 µM; CCF4 ratio; AID 624267, 2012; actives 0.38% (n = 360,000); in the data active = inhibition above about 21%;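 also: 0% = vehicle only and 100% = reference blocker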
Myeloid diff CP1 – inducers of myeloid progenitor differentiation, confirmation, cell-based, GFP/Mac1 flow cytometry, cherry pick 01 | shares compounds with Myeloid diff 2 | ER-HoxA9 myeloid progenitors, GFP/Mac1 double-positive flow | calls only | actives 2% (n = 2,300) | AID 651706, 2012;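 active = share of green or green-and-red cells above 9 and 9% in run 1 or 4 and 3% in run 2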
GFP autofluor – compound fluorescence in myeloid differentiation counter-screen; shares compounds with Myeloid diff 2; actives 7.4% (n = 2,300); AID 651707; ER-HoxA9 myeloid progenitors, no estrogen, GFP autofluorescence flow cytometry; vehicle wells 0%, positive control 100%; fluorescence response, % (no concentration beside the values);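 active = over 5% cells positive for green fluorescent reporter, or over 2% positive for both it and APC stain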;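 also: range taken on the double positive population between DMSO and positive control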
Active calls of the source: *; i = inactive; ? = inconclusive; . = not tested or not shown; + = active, no number. Hits are enriched below; roughly 1.7% of the tested compounds scored in any of these assays.

SMILES | Myeloid diff 2 | ABCB6 inh 2 | TLR4 MyD88 comp | TLR9-MyD88 inh | NOD2-RIPK2 inh | Myeloid diff CP1 | GFP autofluor
Cc1c(CCOC(=O)CC23CC4CC(CC(C4)C2)C3)sc[n+]1CC(=O)c1ccc(Br)cc1 | + | 100.0 | 10.0 | -1.8 | 5.6 | i | 0.5
CCOc1ccccc1NC(=O)c1csc(C)c1C | i | 97.0 | . | -10.3 | -9.7 | . | .
CCC(=O)Nc1ccc(/C(C)=N\NS(=O)(=O)c2ccc(C)cc2)cc1 | + | 98.0 | 4.6 | 5.4 | 2.3 | i | 0.5
Cc1cc(Br)c(S(=O)(=O)n2nnc3ccccc32)cc1C | i | 102.0 | 7.0 | -3.1 | 10.2 | i | 3.5
CC(C)CNC(=O)c1ccccc1-c1ccccc1C(=O)O | i | 96.0 | 2.1 | -0.3 | 7.6 | i | 0.7
COc1ccc2oc(=O)c(-c3ccccc3C(=O)N3CCOCC3)cc2c1 | i | 102.0 | -23.7 | 8.2 | -3.0 | . | .
Cc1ccc(C(=O)N2CCCC(CCC(=O)NCc3ccc(F)c(F)c3)C2)cn1 (centres undefined) | ? | 99.0 | . | -9.1 | 1.3 | . | .
O=S(=O)(Nc1ccc(-c2cn3c(n2)SCC3)cc1)c1ccccc1F | i | 101.0 | . | 7.5 | -7.4 | . | .
O=C(Nc1ccnn1C1CCN(C/C=C/c2ccccc2)CC1)c1ccccc1Cl | i | 100.0 | . | -9.3 | -3.1 | . | .
Cc1ccc(Nc2nc(=O)c3cccnc3s2)c(Br)c1 | + | 94.0 | . | 3.6 | 3.8 | + | 0.6
Cc1ccc(OCCOC(=O)c2cc(S(=O)(=O)N3CCCCC3)ccc2N2CCOCC2)cc1 | + | 88.0 | . | -1.8 | 5.3 | i | 0.0
COc1cc(CNc2ccc(N3CCN(C(C)=O)CC3)cc2)ccc1OCc1ccc(F)cc1 | i | 95.0 | -4.3 | 3.2 | -4.3 | i | 0.4
COc1cc(CC(=O)N(CC(C)C)C2CCS(=O)(=O)C2)cc(OC)c1OC (centres undefined) | i | 105.0 | . | -1.4 | -2.4 | . | .
O=C(c1ccc(OC2CCN(Cc3cccc(OCCO)c3)CC2)cc1)N1CCCC1 | i | 102.0 | . | -1.8 | 4.5 | . | .
CCOC(=O)N1CCN(C(=O)CSCC(=O)Nc2nc(-c3ccc(C)cc3)cs2)CC1 | i | 94.0 | 6.1 | 7.7 | -11.9 | i | 0.2
Cc1ncsc1CCSc1nc2ccccc2c(=O)n1C | i | 89.0 | -11.4 | -2.1 | -0.1 | i | 0.3
CCCCn1c(-c2ccc(C(C)(C)C)cc2)nc2cc3[nH]c(=O)c(C(C)C)nc3cc21 | + | 104.0 | . | -5.8 | 4.0 | i | 1.5
Cc1ccc2oc(=O)c3cnn(CC(=O)N4CCCc5ccccc54)c3c2c1 | i | 85.0 | -4.3 | 5.5 | -7.9 | i | 0.2
C#CCOCCOCCOCCNc1nc(N2CCN(C(=O)C([C@@H](C)O)n3cc([C@@H](N)CCCCN)nn3)CC2)nc(N2CCN(C(=O)[C@H](CCCCN)n3cc([C@@H](N)[C@H](C)CC)nn3)CC2)n1 (some centres undefined) | i | 103.0 | . | -3.9 | -4.5 | . | .
O=C(NCCN1CCOCC1)c1ccc(Cl)c(Cl)c1 | i | 98.0 | . | -2.3 | -2.4 | . | .
COc1ccc(CNC(=O)CSc2nccn(-c3ccc(F)c(F)c3)c2=O)cc1 | i | 103.0 | . | 4.3 | -6.8 | . | .
CCCCn1c(=O)[nH]c2c(oc3ccccc32)c1=O | + | 106.0 | . | -5.7 | 4.0 | i | 0.0
Cc1ccc(C)c(OCC(=O)N(Cc2ccccc2)c2c(N)n(Cc3ccccc3)c(=O)[nH]c2=O)c1 | i | 75.0 | . | -6.6 | -10.6 | . | .
COc1ccccc1/C=N/NC(=O)c1cccc(OC(F)(F)C(F)F)c1 | i | 104.0 | 4.3 | 1.1 | 0.1 | . | .
O=C(CCN1C(=O)c2ccccc2S1(=O)=O)Nc1ccc2c(c1)OCCO2 | i | 104.0 | 2.9 | -3.2 | -36.7 | i | 0.5
SMILES | Myeloid diff 2 | ABCB6 inh 2 | TLR4 MyD88 comp | TLR9-MyD88 inh | NOD2-RIPK2 inh | Myeloid diff CP1 | GFP autofluor
O=C1C(O)=C(O)C(=O)c2ccccc21 | i | 108.0 | . | -5.6 | -1.3 | i | 0.3
COc1ccc(-c2noc(CCC(=O)N3CCN(c4cccc(C(F)(F)F)c4)CC3)n2)cc1 | + | 92.0 | 1.5 | -15.7 | -7.5 | i | 0.0
COc1ccc(C2c3ccc(O)cc3Oc3ncn(Cc4ccco4)c(=N)c32)cc1OC (centres undefined) | i | 102.0 | . | -6.8 | -5.1 | . | .
O=C(NC1CCCCC1)C(c1ccccc1F)n1c(=O)c(-c2ccco2)nc2ccccc21 (centres undefined) | i | . | . | . | -2.4 | . | .
COCCCN1C(=O)C(=O)/C(=C(/O)c2ccc(OC(C)C)cc2)C1c1ccncc1 (centres undefined) | i | 96.0 | 15.2 | -3.4 | -2.8 | i | 0.2
COc1cc(C(=O)NNC(=O)c2cc(-c3ccccc3)n[nH]2)cc(OC)c1C | i | 102.0 | . | -4.6 | 9.7 | i | 0.7
Cc1ccc(S(=O)(=O)N2[C@@H](c3ccc4c(c3)OCO4)C(C(=O)O)=C[C@H]2CC2CCCC2)cc1 | + | 103.0 | . | -7.5 | -8.0 | i | 0.0
O=[N+]([O-])c1cccc(NC(=S)N2CCc3ccccc32)c1 | i | 103.0 | . | -9.0 | -1.7 | i | 0.6
O=C(NC1CCCCC1)C1c2ccccc2C(=O)N1Cc1ccc2c(c1)OCO2 (centres undefined) | i | 96.0 | -3.5 | -6.1 | 0.8 | . | .
CC(C)Cn1c(N)c(C(=O)COC(=O)c2cnccn2)c(=O)n(C)c1=O | + | 83.0 | . | 5.0 | -17.6 | i | 1.1
CC(=O)Nc1ccc(-c2ccnc3c2CC(C(=O)Nc2cccc(C(F)(F)F)c2)O3)cc1 (centres undefined) | + | 100.0 | . | . | 4.3 | i | 0.3
Cc1nc2ccccn2c1C(=O)/C=C/c1ccc(F)cc1 | i | 101.0 | 5.5 | -0.7 | -0.8 | i | 0.3
Cc1ccc(-c2cnc3c(c2)C(=O)N([C@H](C)CO)C[C@@H](C)[C@@H](CN(C)C(=O)Cc2ccccc2)O3)cc1 | i | 97.0 | . | 3.1 | -15.4 | i | 0.3
Clc1cccc(Cl)c1C1Nc2cccc3cccc(c23)N1 | + | 128.0 | . | -7.2 | 12.4 | i | 0.3
Cc1ccc(S(=O)(=O)c2cc3c(=O)n4ccccc4nc3n(Cc3ccco3)c2=N)cc1 | i | 94.0 | 6.3 | 0.0 | 8.9 | i | 0.0
O=C(CCc1ccccc1)N/N=C/c1cccc(O)c1 | i | 98.0 | 3.4 | -2.0 | 3.3 | . | .
COc1cc(CNc2ccc3[nH]c(=O)[nH]c3c2)ccc1OCc1ccc(F)cc1 | i | 97.0 | . | -11.6 | 0.7 | i | 0.3
